LASV entry inh = qHTS for Inhibitors of binding or entry into cells for Lassa Virus. 300,000 compounds, 1.2% hits. Lassa virus pseudotype entry inhibition, cell reporter. Potency, µM (highest dose often 37.9 µM), hits mostly inhibitors; calls by dose curve; tested in HEK293 cells; further: nearly all actives have a fitted effect of over 50% in size
Sm TGR inh = qHTS Assay for the Inhibitors of Schistosoma Mansoni Peroxiredoxins | purified TGR, DTNB reduction, TNB absorbance 405 nm | Potency, µM (titrated, usually from 114 µM), actives largely listed as inhibitors | 360,000 compounds, 3% hits; further: nearly all actives have a fitted effect of over 60% in size
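Kinetic colorimetric format: TGR-catalysed, NADPH-driven DTNB reduction monitored via TNB absorbance. Enzyme dispensed at 20 nM; compound exposure 15 min at room temperature before reaction start.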
FMDV antiviral = High Throughput Screening for Foot and Mouth Disease Virus Antivirals | FMDV antiviral cell-based qHTS | Potency, µM (titrated, usually from 57.9 µM), actives largely listed as inhibitors | 410,000 compounds, 1.2% hits; calls by dose curve; tested in HEK293T cells; further: read-out not given here; nearly all actives have a fitted effect of over 45% in size
Marburg entry inh = qHTS for inhibitors of binding or entry into cells for Marburg Virus; Marburg virus pseudotyped entry inhibition, cell reporter; Potency, µM (doses to about 37.8 µM), most hits filed as inhibitors; 300,000 compounds, 1.8% hits; AID 540276, 2011; calls by dose curve; tested in HEK293 cells
RE007 growth inh = qHTS Assay for Inhibitors of the HIV-1 protein Vpr; S. pombe RE007 Vpr strain, BacTiter-Glo ATP luminescence, 24 h; Potency, µM (highest dose often 92.2 µM), actives largely listed as inhibitors; 360,000 compounds, 0.21% hits; AID 651644, 2012; active means well fitted falling curve with a large enough effect; inconclusive means small, poorly fitted or top-dose-only effect; inactive means no such curve, though single readings can be large or run the other way; further: nearly all actives have a fitted effect of over 50% in size
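Fission yeast RE007 carrying one integrated HIV-1 vpr copy, seeded at OD 0.01 in PMG+AL medium with 23 nL pinned compound. Grown 24 h at 30 degrees; viability read by BacTiter-Glo luminescence after 5 min.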
HCV inhibitor = qHTS Assay for Inhibitors of Hepatitis C Virus (HCV). Huh7.5.1 HCVcc-Cre infection, luciferase reporter, 44 h. Potency, µM (titrated, usually from 41.8 µM), most hits filed as inhibitors. 340,000 compounds, 3.4% hits
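Whole-lifecycle infectious HCVcc-Cre system; cells 1,000/well, compound then virus (~0.5 moi) added 4 h after plating, 44 h culture. Luciferase read 15 sec following 15 min substrate incubation, room temp.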
Each line names hits and unclear results; the compound was inactive in the other large screens; ! = not confirmed by another sample. A selection: hits, their analogues and other compounds. The true share with any hit is near 7.2%. Unless noted, the call rests on the fitted dose curve; in most records, active means well fitted curve in the direction sought with a large enough effect; inconclusive means small, poorly fitted or top-dose-only effect, or another doubt; inactive means no such curve, though single readings can be large; an effect the other way counts as inactive or inconclusive.

CCc1ccc(CN(Cc2ccco2)C(=O)c2cc(-c3ccc(Cl)cc3)on2)cc1	none (no result: RE007 growth inh, HCV inhibitor)
O=C(NCc1ccco1)C1CCCN(S(=O)(=O)c2ccc(-n3cnnn3)cc2)C1 (configuration not stated)	Sm TGR inh 20µM
COCOc1ccc(Br)cc1C(=O)C=Cc1ccc2c(c1)OCO2	none (no result: LASV entry inh, Sm TGR inh, FMDV antiviral, RE007 growth inh, HCV inhibitor)
CCOC(=O)C1(CC2CCCCO2)CCN(Cc2ccccc2-c2ccco2)CC1 (configuration not stated)	Sm TGR inh 40µM, HCV inhibitor inconclusive (no result: LASV entry inh, Marburg entry inh)
O=C(COC(=O)CCc1ccc(S(=O)(=O)N2CCOCC2)cc1)Nc1ccc(Cl)cn1	Marburg entry inh 0.79µM!
O=C(COC(=O)CC(c1ccccc1)c1ccccc1)NCc1ccc(Cl)cc1	LASV entry inh inconclusive, FMDV antiviral 35µM, Marburg entry inh inconclusive
CCOC(=O)c1c(-c2ccccc2)n(C)c2ccc(O)cc12	LASV entry inh inconclusive, FMDV antiviral inconclusive, Marburg entry inh inconclusive, HCV inhibitor inconclusive
COc1ccccc1C1CC(c2cccs2)=Nc2ccccc2S1 (configuration not stated)	LASV entry inh inconclusive, HCV inhibitor inconclusive
CCCCNc1nc2c(c(=O)n(C)c(=O)n2C)n1CC(O)COc1ccccc1C (configuration not stated)	Marburg entry inh inconclusive (no result: RE007 growth inh, HCV inhibitor)
CC(=O)OC[C@@]12C(=O)[C@@H](O)[C@@H](C)[C@]3(C[C@@H](c4ccoc4)O[C@@H]3OC(C)=O)[C@H]1CCC[C@]21CO1	none (no result: LASV entry inh, Sm TGR inh, Marburg entry inh, RE007 growth inh, HCV inhibitor)
O=C(N[C@@H](Cc1ccc(O)cc1)C(=O)O)c1cccnc1	Sm TGR inh 50.1µM (no result: LASV entry inh, Marburg entry inh)
CCOc1ccc(C(=O)Nc2cccc(-c3nc4cc(Cl)cc(Cl)c4o3)c2)cc1	none (no result: Marburg entry inh, RE007 growth inh, HCV inhibitor)
Cc1ccccc1-c1ccc(CN2CCc3nnc(CNC(=O)c4ccccn4)n3CC2)cc1	none (no result: LASV entry inh, Sm TGR inh, Marburg entry inh, RE007 growth inh, HCV inhibitor)
C=CCN=C1NN=C(c2ccc3c(c2)OCCO3)CS1	LASV entry inh 0.46µM, FMDV antiviral 8.9µM, Marburg entry inh 0.92µM
OC(C1=CC(=Cc2ccncc2)c2ccccc21)c1ccncc1 (configuration not stated)	FMDV antiviral inconclusive, Marburg entry inh inconclusive, HCV inhibitor 11µM (no result: Sm TGR inh)
Cc1ccc(CN(C(=O)COc2ccc(Cl)c(C)c2)C2CCS(=O)(=O)C2)o1 (configuration not stated)	none (no result: RE007 growth inh, HCV inhibitor)
Cc1oc(-c2ccccc2)nc1CNC(=O)NC1CCCCC1	none (no result: Marburg entry inh, RE007 growth inh, HCV inhibitor)
CC(CNC(=O)c1sc2ncccc2c1-n1cccc1)c1ccccc1 (configuration not stated)	none (no result: Marburg entry inh, RE007 growth inh, HCV inhibitor)
COc1ccc(CN2CCN(S(=O)(=O)c3ccc(C)cc3)CC2)cc1Br	LASV entry inh inconclusive, Marburg entry inh inconclusive, HCV inhibitor 32µM
CN(C)CCCNc1ncnc2scc(-c3ccccc3)c12	Marburg entry inh inconclusive, HCV inhibitor inconclusive
O=[N+]([O-])c1ccccc1/C=N\Nc1nccs1	LASV entry inh inconclusive, HCV inhibitor inconclusive
CCN(CC)CCCNC(=O)CN1C(=O)COc2ccc(S(=O)(=O)N3CCC(C)CC3)cc21	none (no result: RE007 growth inh, HCV inhibitor)
CCOc1ccccc1N/C(=C(/C(Cl)=C(Cl)Cl)[N+](=O)[O-])n1cncn1	LASV entry inh inconclusive, Sm TGR inh 6.3µM, Marburg entry inh inconclusive, HCV inhibitor inconclusive
CCC(=O)N1c2ccccc2CC1C(=O)NCc1ccc(CC)cc1 (configuration not stated)	none (no result: Marburg entry inh, RE007 growth inh, HCV inhibitor)
Cc1ccc(/C=C/C(=O)O)cc1S(=O)(=O)NCCCC(=O)O	Sm TGR inh inconclusive
Fc1ccc([C@@H]2CCNC[C@H]2COc2ccc3c(c2)OCO3)cc1	LASV entry inh inconclusive, FMDV antiviral inconclusive, Marburg entry inh 16.4µM, HCV inhibitor inconclusive
C=C(C)COc1ccc(-c2ncncc2-c2ccccc2)c(O)c1	none
COc1ccc(-c2nc(CSCC(=O)N3CCC4(CC3)OCCO4)c(C)o2)cc1OC	FMDV antiviral inconclusive
Cc1ccc(S(=O)(=O)c2nc(-c3ccco3)oc2SCC(C)C)cc1	none (no result: RE007 growth inh, HCV inhibitor)
CCc1ccc(-c2cn(-c3nc(C)cc(C)n3)c(=N)o2)cc1	LASV entry inh 16µM, Marburg entry inh inconclusive, HCV inhibitor 22µM
CN1CCN(C(=O)Nc2ccccc2CC[N+](=O)[O-])CC1	Sm TGR inh 32µM, Marburg entry inh inconclusive

From PubChem
